# DT40 TDP1 CPT: DT40-hTDP1 cell growth loss with CPT | chicken DT40 Tdp1-/-;hTDP1 cells + 20 nM CPT, ATP luminescence, 48 h | Potency, µM (top dose mostly 46.2 µM), for inactives: at the top dose activity change, negative = growth inhibition, actives largely listed as inhibitors | 12% of 420,000 active; further: nearly all actives have a fitted effect of over 55% in size
#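 Cell growth measured by CellTiter-Glo luminescence after a minimum 48 h, 37 C compound exposure with 20 nM CPT in Tdp1-knockout DT40 cells stably expressing hTDP1, seeded 400/well; qHTS titration format.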
# VP16 counter: inhibits Gal4-VP16 luciferase reporter, ROR gamma counter-screen. Drosophila S2 Gal4-VP16 UAS-luciferase, luminescence, 20 h. Potency, µM (series often up to 53.6 µM), without a hit: top-dose activity, negative = inhibition, hits mostly inhibitors. 3.5% of 310,000 active. AID 2546;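 further: Gal4-VP16 expression switched on by copper sulfate through the metallothionein promoter; nearly all actives have a fitted effect of over 50% in size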
# ALOX12 inh: blocks human arachidonate 12S-lipoxygenase; 1.1% of 580,000 active; P18054; AID 1671190; purified 12hLO, xylenol orange hydroperoxide absorbance; Potency, µM (series often up to 108 µM), without a hit: at the highest dose activity change, negative = inhibition, usual class: inhibitors
# Target sequence (P18054 whole entry, looked up): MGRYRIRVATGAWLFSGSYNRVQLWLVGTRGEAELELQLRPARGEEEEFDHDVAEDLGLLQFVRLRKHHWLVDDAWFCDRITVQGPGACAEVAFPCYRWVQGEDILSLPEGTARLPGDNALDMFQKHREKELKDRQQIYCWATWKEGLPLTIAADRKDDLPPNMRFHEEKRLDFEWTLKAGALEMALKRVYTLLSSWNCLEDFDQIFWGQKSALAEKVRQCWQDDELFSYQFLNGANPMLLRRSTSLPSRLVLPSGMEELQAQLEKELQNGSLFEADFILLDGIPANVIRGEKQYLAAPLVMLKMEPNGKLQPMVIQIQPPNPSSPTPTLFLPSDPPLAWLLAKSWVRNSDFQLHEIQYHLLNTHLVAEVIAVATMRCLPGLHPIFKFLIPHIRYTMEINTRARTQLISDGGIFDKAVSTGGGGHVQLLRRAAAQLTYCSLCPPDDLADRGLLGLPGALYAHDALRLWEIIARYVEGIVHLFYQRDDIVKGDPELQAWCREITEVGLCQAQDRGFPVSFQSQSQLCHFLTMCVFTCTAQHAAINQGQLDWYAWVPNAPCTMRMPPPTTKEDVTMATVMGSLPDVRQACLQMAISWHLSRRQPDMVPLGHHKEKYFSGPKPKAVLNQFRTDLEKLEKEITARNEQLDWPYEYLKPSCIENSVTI
#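 Purified human 12hLO at 150 nM in 25 mM Hepes, 0.01% Triton X-100, pH 7.0, preincubated 15 min at room temperature with compound. Reaction started with 40 uM arachidonic acid, 30 min at room temperature. Hydroperoxide measured by Fe-xylenol orange, 573/405 nm absorbance ratio.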
# RORgamma inh: inhibitors of mouse ROR gamma transcriptional activity | P51450 | AID 2551 | Drosophila S2 Gal4-RORgamma UAS-luciferase reporter, 20 h | 5.4% of 310,000 active | Potency, µM (titrated, usually from 53.6 µM), without a hit: top-dose activity change, negative = inhibition, actives largely listed as inhibitors; further: nearly all actives have a fitted effect of over 60% in size
#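 Compounds are pin-transferred onto Drosophila Schneider cells expressing a copper-inducible Gal4–ROR gamma transactivation domain fusion. After 1 hr, copper sulfate is added to 700 uM final; luciferase is read 20 hr later.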
# DT40 TDP1 no CPT: qHTS for Inhibitors of human tyrosyl-DNA phosphodiesterase 1 (TDP1): qHTS in cells in absence of CPT | Potency, µM (titrated, usually from 46.2 µM), without a hit: at the highest dose activity change, negative = growth inhibition, usual class: inhibitors | 15% of 420,000 active | AID 686978, 2013 | DT40 Tdp1-/- hTDP1 cells, no CPT, ATP luminescence, 48 h; further: nearly all actives have a fitted effect of over 55% in size
#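 Cells were dispensed at 400 per well, compounds added by pin tool, plates incubated ≥48 hr at 37 °C, then CellTiter-Glo added for 30 min at room temperature before luminescence reading. Line: DT40 Tdp1-/- complemented with hTDP1; camptothecin omitted.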
# ELG1 repair inh: blocks ELG1-dependent DNA repair in HEK293T cells. HEK293T ELG1-luciferase reporter, luminescence, 16 h; DNA damage induced by 5-fluorouridine. Potency, µM (top dose mostly 46.1 µM), inactives show at the top dose activity change, negative = inhibition, most hits filed as inhibitors. 2.3% of 330,000 active; further: nearly all actives have a fitted effect of over 55% in size
#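 HEK293T cells expressing luciferase-tagged ELG1 (2,000/well) received 5-Fluorouridine plus compound or DMSO for 16 hr at 37 °C. Luciferase was read by ONE-Glo luminescence after 30 min at room temperature.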
# Numbers without * were called inactive; ? = inconclusive; . = no result given; [ ] = dose if it differs, or a comment. Shown are actives, neighbours in structure and some others; about 15% of the full set was active somewhere. The call rests on the fitted dose curve; in most records, active means well fitted curve in the direction sought with a large enough effect; inconclusive means small, poorly fitted or top-dose-only effect, or another doubt; inactive means no such curve, though single readings can be large; an effect the other way counts as inactive or inconclusive. On the % scale 0 is the no-effect control and ±100 the full control effect; potency means the concentration at half of the fitted maximal effect.
SMILES,DT40 TDP1 CPT,VP16 counter,ALOX12 inh,RORgamma inh,DT40 TDP1 no CPT,ELG1 repair inh
CCCCCCCCN1C(=O)[C@H](CC(=O)N2CCOCC2)C[C@@]2(C(=O)OC)CC(C)(C)CC=C12,21µM*,.,?,.,18µM*,.
Oc1[nH]c2ccccc2c1N=NC(=S)NCCc1ccccc1,16µM*,3.2µM*,?,4.5µM*,?,-29%
CCCCN(CCCC)C(=S)NC(=O)C(C)(C)C,7%,6.3µM*,-9%,3.2µM*,-2%,-1%
COc1ccc(NS(=O)(=O)c2ccc(N3CCCC3)c(NC(=S)Nc3cccc(C)c3C)c2)cc1,12µM*,?,16µM*,-5%[10 µM],9.2µM*,?
Cc1ccc(F)cc1NC(=O)c1nn(-c2ccccc2)c(=O)c2ccccc12,.,.,-13%,.,.,.
Cc1ccc([C@H]2C[C@@H](n3cc(C4CC4)nn3)[C@H](O)CN2C(=O)c2cccs2)cc1,0%,.,20%,.,-17%,.
COc1ccc(C(=O)/C=C/c2ccccc2C(F)(F)F)cc1F,.,.,68%,.,.,.
COCCNC(=S)N1CCN(c2nc3ccccc3s2)CC1,?,13µM*,28%,0%,4%,-3%
COCCNC(=O)c1ccc(OC2CCN(Cc3cnc(SC)nc3)CC2)c(Cl)c1,.,.,1%,.,.,.
COc1ccc(-c2noc([C@@H]3CCCN3C(=O)c3ccc(OC)c(F)c3)n2)cc1,.,.,44%,.,.,.
Cc1ccc(-c2nc3ccc(C)cn3c2Cc2ccccc2C(F)(F)F)cc1,29µM*,.,?,.,?,.
CCCCCC(=O)O[C@@]1(C(C)=O)CCC2C3CCC4=CC(=O)CC[C@@]4(C)C3CC[C@]21C (stereo partly drawn),?,-11%,.,33%,?,.
O=C(Nc1ccccc1)N1CCN(c2ccc(Cl)nn2)C(=O)C1,.,.,15%[6.33 µM],.,.,.
CC(Sc1ccc2ccccc2n1)C(=O)NC1(C#N)CCCCC1 (stereo not drawn),.,.,5%,.,.,.
Cc1cccc(N=C2NC(=O)/C(=C/c3cccn3C)S2)c1,?,?,71%,?,18µM*,-1%
CCOC(=O)c1c(NC(=O)C(C)Sc2cccc[n+]2[O-])sc2c1CCN(Cc1ccccc1)C2 (stereo not drawn),?,-14%,215%,-1%,16µM*,?
Cc1c(NC(=O)/C(C#N)=C/c2ccc(-c3cccc(Cl)c3)o2)c(=O)n(-c2ccccc2)n1C,?,-15%,?,15%,21µM*,?
Cn1nc(C(=O)NCCc2ccc(S(N)(=O)=O)cc2)c2c1-c1ccccc1S(=O)(=O)C2,1%,2%,12%,0%,5%,-15%
CCCn1cc(S(=O)(=O)c2ccc(CC)cc2)c(=O)c2cc(F)c(N(CC)CC)cc21,8.2µM*,.,-9%,.,9.2µM*,.
Cc1cccc(N(C)c2ncnc3onc(-c4ccc(F)cc4)c23)c1C,?,16%,-3%,-32%,16µM*,-29%
Cn1c(C(=O)NCc2ccccn2)cc2c(=O)n(C)c3ccccc3c21,0.58µM*,-4%,404%,-2%,?,-4%
Cc1ccc(C(=O)NNC(=O)c2ccc3ccccc3c2O)cc1,24%,10µM*,-2%,14µM*,?,12%
N=C1N=C(N)c2cc3ccccc3cc21,?,-6%,4%[57.4 µM],-2%,24µM*,.
Cc1ccc[n+](CC(=O)c2ccc(Br)cc2)c1,-8%,-3%,23%,-14%,17%,12%
Cc1cccc(Nc2nnc(-c3ccc(C)c(S(=O)(=O)N4CCOCC4)c3)c3ccccc23)c1,16µM*,.,-9%,.,6.5µM*,.
SMILES,DT40 TDP1 CPT,VP16 counter,ALOX12 inh,RORgamma inh,DT40 TDP1 no CPT,ELG1 repair inh
O=C(Nc1ccccc1)c1ccc(Br)c(S(=O)(=O)N2CCCCC2)c1,18µM*,.,-13%,.,21µM*,.
NC(=O)[C@@H](Cc1c[nH]c2ccccc12)NC(=O)[C@@H]1[C@@H](NC(=O)NC2CCCCC2)CCN1C(=O)c1cnccn1,.,.,-7%,.,.,.
Cn1c(SCC(=O)NC(C)(C)C)nnc1-c1cc2c(s1)CCC(C(C)(C)C)C2 (stereo not drawn),.,.,0%,.,.,.
COc1ccc(C2N(C(=O)CN3CCOCC3)CCCN2S(=O)(=O)c2ccc(C)cc2)cc1 (stereo not drawn),.,.,-10%,.,.,.
CCOCCOC1CCN(C(=O)NCCc2ccccc2)CC1,.,.,50%,.,.,.
CCN1C(=O)C(CC(=O)Nc2ccccc2Cl)N(NC(=O)c2cccc(F)c2)C1=S (stereo not drawn),?,?,0%,11µM*,-3%,-9%
CN(C)c1ccc(/C=N/n2c(C3CCCCC3)n[nH]c2=S)cc1,?,6.3µM*,38%,2.5µM*,16µM*,-3%
CN1C2CCC1/C(=C\c1ccccc1)C(=O)/C2=C\c1ccccc1,12µM*,-7%,-3%,-22%,6.5µM*,?
COCc1cc(C[C@@H]2C[C@H](NC(=O)COc3ccccc3)C2(C)C)no1,.,.,40%[176 µM],.,.,.
COc1ccccc1NC(=O)Cn1c(=O)n(-c2ccccc2Cl)c(=O)c2sc3ccccc3c21,?,.,-28%,.,10µM*,.
COc1ccc(CN2C(=O)CCC2(C)c2nnnn2-c2c(C)cccc2C)cc1OC (stereo not drawn),16µM*,.,-28%,.,18µM*,.
CCCCCCCNC(=O)c1ccc(N2CCC3(CC2)OCCO3)c([N+](=O)[O-])c1,?,-16%,-14%,25%,?,18µM*
O=C(c1ccc(Cl)cc1Cl)N(CCS(=O)(=O)N1CCCCC1)Cc1cccnc1,.,.,0.5µM*,.,.,.
CSc1nc2sc3c(c2c(=O)n1C1CCCCC1)CCN(C)C3,-9%,-4%,64%,52%,?,4%
O=C(Nc1ccc(F)cc1F)N[C@H]1C[C@H]2C(=O)NC[C@@H](CCC(=O)N3CCC(O)CC3)N2C1,.,.,9%,.,.,.
O=C(NC1CC1)C1CN(c2ccccc2)C(=O)N1 (stereo not drawn),.,.,10%[176 µM],.,.,.
COc1cccc2oc(-c3ccco3)cc(=O)c12,21µM*,4%,?,-10%,15µM*,?
CCn1c(=O)c2cc(C(=O)NCCc3ccc(OC)c(OC)c3)sc2c2ccccc21,8.2µM*,.,-24%,.,7.3µM*,.
COc1ccc(CN2CC(Oc3ccc4c(c3)OCO4)C2)cc1,.,.,6%[6.33 µM],.,.,.
COc1ccc(C2c3cccn3CCN2S(=O)(=O)c2c(C)cc(C)cc2C)cc1OC (stereo not drawn),.,.,-14%,.,.,.

# From PubChem
